Laboratory results from PubChem BioAssay (NCATS).
Records with an inconclusive call do not appear. Values without a mark were called inactive. Active and inactive are the calls of the source. Calls follow the shape of the dose curve; as a rule, active = well fitted curve in the direction sought with a large enough effect; inconclusive = small, poorly fitted or top-dose-only effect, or another doubt; inactive = no such curve, though single readings can be large; an effect the other way counts as inactive or inconclusive.

Tests used:
[1] = Quantitative High-Throughput drug screen in 47 multiple myeloma cell lines against the NCATS MIPE library collection: MMM1_PLB cell viability assay (AID 1918976); settings: MMM1 myeloma cells viability, CellTiter-Glo, 48 h; series mostly up to 45.8 µM; also: nearly all actives have a fitted effect of over 35% in size; also: potency is read from the fitted curve at half-maximal effect
Procedure, shortened: (§1)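 ATP-based CellTiter-Glo luminescence after 48 h drug exposure (37 °C, 5% CO2) of 500 myeloma cells per well. DMSO-only wells set 100% viability, media-only wells 0%; MIPE 4.0 library added by pin tool.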

[2] = Quantitative High-Throughput drug screen in 47 multiple myeloma cell lines against the NCATS MIPE library collection: MOLP8_DSMZ cell viability assay (AID 1918977); settings: MOLP8 myeloma viability, CellTiter-Glo ATP luminescence, 48 h; series mostly up to 45.8 µM; also: nearly all actives have a fitted effect of over 45% in size; also: potency is read from the fitted curve at half-maximal effect
Procedure, shortened: as §1

[3] = Quantitative High-Throughput drug screen in 47 multiple myeloma cell lines against the NCATS MIPE library collection: NCIH929_DSMZ cell viability assay (AID 1918978); settings: NCI-H929 myeloma viability, CellTiter-Glo ATP, 48 h; series mostly up to 45.8 µM; also: nearly all actives have a fitted effect of over 35% in size; also: potency is read from the fitted curve at half-maximal effect
Procedure, shortened: as §1

[4] = Quantitative High-Throughput drug screen in 47 multiple myeloma cell lines against the NCATS MIPE library collection: OCIMY1_PLB cell viability assay (AID 1918979); settings: OCI-MY1 myeloma viability, CellTiter-Glo ATP, 48 h; series mostly up to 45.8 µM; also: nearly all actives have a fitted effect of over 35% in size; also: potency is read from the fitted curve at half-maximal effect
Procedure, shortened: as §1

[5] = Quantitative High-Throughput drug screen in 47 multiple myeloma cell lines against the NCATS MIPE library collection: MM1S_ATCC cell viability assay (AID 1918980); settings: MM1S myeloma viability, CellTiter-Glo ATP luminescence, 48 h; series mostly up to 45.8 µM; also: nearly all actives have a fitted effect of over 45% in size; also: potency is read from the fitted curve at half-maximal effect
Procedure, shortened: as §1

[6] = Quantitative High-Throughput drug screen in 47 multiple myeloma cell lines against the NCATS MIPE library collection: KMS28PE_JCRB cell viability assay (AID 1918983); settings: KMS28PE multiple myeloma viability, CellTiter-Glo ATP, 48 h; series mostly up to 45.8 µM; also: nearly all actives have a fitted effect of over 35% in size; also: potency is read from the fitted curve at half-maximal effect
Procedure, shortened: as §1

[7] = Quantitative High-Throughput drug screen in 47 multiple myeloma cell lines against the NCATS MIPE library collection: OCIMY5_PLB cell viability assay (AID 1918988); settings: OCI-MY5 myeloma viability, ATP luminescence, 48 h; series mostly up to 45.8 µM; also: nearly all actives have a fitted effect of over 65% in size; also: potency is read from the fitted curve at half-maximal effect
Procedure, shortened: as §1

[8] = Quantitative High-Throughput drug screen in 47 multiple myeloma cell lines against the NCATS MIPE library collection: OPM1_PLB cell viability assay (AID 1918989); settings: CellTiter-Glo, 48 h; series mostly up to 45.8 µM; also: nearly all actives have a fitted effect of over 40% in size; also: potency is read from the fitted curve at half-maximal effect
Procedure, shortened: as §1

[9] = Quantitative High-Throughput drug screen in 47 multiple myeloma cell lines against the NCATS MIPE library collection: XG6_PLB cell viability assay (AID 1919865); settings: XG6 myeloma viability, CellTiter-Glo ATP luminescence, 48 h; series mostly up to 45.8 µM; also: nearly all actives have a fitted effect of over 40% in size; also: potency is read from the fitted curve at half-maximal effect
Procedure, shortened: as §1

[10] = Quantitative High-Throughput drug screen in 47 multiple myeloma cell lines against the NCATS MIPE library collection: XG1_PLB cell viability assay (AID 1919866); settings: CellTiter-Glo ATP, 48 h; series mostly up to 45.8 µM; also: nearly all actives have a fitted effect of over 35% in size; also: potency is read from the fitted curve at half-maximal effect
Procedure, shortened: as §1

[11] = Quantitative High-Throughput drug screen in 47 multiple myeloma cell lines against the NCATS MIPE library collection: VP6_DJ cell viability assay (AID 1919867); settings: ATP luminescence, 48 h; series mostly up to 45.8 µM; also: nearly all actives have a fitted effect of over 40% in size; also: potency is read from the fitted curve at half-maximal effect
Procedure, shortened: as §1

[12] = Quantitative High-Throughput drug screen in 47 multiple myeloma cell lines against the NCATS MIPE library collection: KMS26_JCRB cell viability assay (AID 1918975); settings: KMS26 myeloma cells viability, CellTiter-Glo ATP, 48 h; series mostly up to 45.8 µM; also: nearly all actives have a fitted effect of over 45% in size
Procedure, shortened: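 Viability readout: CellTiter-Glo luminescence following 5 min room-temperature incubation with reagent. Prior exposure: 48 h, 37C, humidified 5% CO2, 500 cells per well.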

[13] = Quantitative High-Throughput drug screen in 47 multiple myeloma cell lines against the NCATS MIPE library collection: MM1R_ATCC cell viability assay (AID 1918981); settings: MM1R multiple myeloma cells, CellTiter-Glo viability, 48 h; series mostly up to 45.8 µM; also: nearly all actives have a fitted effect of over 35% in size; also: potency is read from the fitted curve at half-maximal effect
Procedure, shortened: as §1

[14] = Quantitative High-Throughput drug screen in 47 multiple myeloma cell lines against the NCATS MIPE library collection: LP1_DSMZ cell viability assay (AID 1918982); settings: LP1 myeloma viability, CellTiter-Glo ATP luminescence, 48 h; series mostly up to 45.8 µM; also: nearly all actives have a fitted effect of over 35% in size; also: potency is read from the fitted curve at half-maximal effect
Procedure, shortened: as §1

[15] = Quantitative High-Throughput drug screen in 47 multiple myeloma cell lines against the NCATS MIPE library collection: OCIMY7_PLB cell viability assay (AID 1918987); settings: OCI-MY7 myeloma viability, CellTiter-Glo ATP, 48 h; viability (% of DMSO): at 45.8 µM (top of the series); also: potency is read from the fitted curve at half-maximal effect; nearly all actives have a fitted effect of over 65% in size
Procedure, shortened: as §1

[16] = Quantitative High-Throughput drug screen in 47 multiple myeloma cell lines against the NCATS MIPE library collection: SKMM1_PLB cell viability assay (AID 1919863); settings: SKMM1 myeloma viability, CellTiter-Glo ATP, 48 h; viability: active compounds read low; also: nearly all actives have a fitted effect of over 35% in size; also: potency is read from the fitted curve at half-maximal effect
Procedure, shortened: as §1

[17] = Quantitative High-Throughput drug screen in 47 multiple myeloma cell lines against the NCATS MIPE library collection: U266_ATCC cell viability assay (AID 1919864); settings: U266 myeloma viability, CellTiter-Glo ATP luminescence, 48 h; series mostly up to 45.8 µM; also: nearly all actives have a fitted effect of over 35% in size; also: potency is read from the fitted curve at half-maximal effect
Procedure, shortened: as §1

[18] = Quantitative High-Throughput drug screen in 47 multiple myeloma cell lines against the NCATS MIPE library collection: L363_DSMZ cell viability assay (AID 1918984); settings: L363 myeloma viability, CellTiter-Glo ATP luminescence, 48 h; series mostly up to 45.8 µM; also: nearly all actives have a fitted effect of over 40% in size; also: potency is read from the fitted curve at half-maximal effect
Procedure, shortened: as §1

[19] = Quantitative High-Throughput drug screen in 47 multiple myeloma cell lines against the NCATS MIPE library collection: KMS34_JCRB cell viability assay (AID 1918985); settings: KMS34 myeloma viability, CellTiter-Glo ATP luminescence, 48 h; series mostly up to 45.8 µM; also: nearly all actives have a fitted effect of over 40% in size; also: potency is read from the fitted curve at half-maximal effect
Procedure, shortened: as §1

## O=C(O)c1cc(O)c2c(c1)C(=O)c1cccc(O)c1C2=O
[1]
  Potency: 2.15 µM (active)
[2]
  Potency: 38.2 µM (active)
[3]
  Potency: inactive
[4]
  Potency: inactive
[5]
  Potency: inactive
[6]
  Potency: 30.3 µM (active)
[7]
  Potency: 48.1 µM (active)
[8]
  Potency: inactive
[9]
  Potency: inactive
[10]
  Potency: inactive
[11]
  Potency: inactive

## COc1cc(NC(=O)c2ccc(-c3ccc(Cl)cc3)o2)cc(OC)c1
[12]
  Potency: inactive
[3]
  Potency: 2.64 µM (active)
[5]
  Potency: 1.05 µM (active)
[13]
  Potency: inactive
[14]
  Potency: inactive
[15]
  Potency: 3.32 µM (active)
[16]
  viability: 155%
[17]
  Potency: 1.66 µM (active)
[9]
  Potency: 1.66 µM (active)
[10]
  Potency: 3.32 µM (active)
[11]
  Potency: 8.33 µM (active)

## CC=CC(=O)N(CC)c1ccccc1C
[1]
  Potency: 3.72 µM (active)
[2]
  Potency: 0.0418 µM (active)
[3]
  Potency: inactive
[4]
  Potency: inactive
[5]
  Potency: 6.62 µM (active)
[13]
  Potency: inactive
[14]
  Potency: inactive
[6]
  Potency: inactive
[18]
  Potency: inactive
[7]
  Potency: inactive
[8]
  Potency: inactive
[16]
  viability: 126%
[17]
  Potency: inactive
[9]
  Potency: 23.5 µM (active)
[10]
  Potency: 26.4 µM (active)
[11]
  Potency: 29.6 µM (active)

## Cc1nc(N)sc1-c1ccnc(Nc2ccc(N3CCOCC3)cc2)n1
[1]
  Potency: 20.9 µM (active)
[2]
  Potency: 7.43 µM (active)
[3]
  Potency: 7.43 µM (active)
[4]
  Potency: 16.6 µM (active)
[5]
  Potency: 18.7 µM (active)
[13]
  Potency: 10.5 µM (active)
[14]
  Potency: 20.9 µM (active)
[18]
  Potency: 2.96 µM (active)
[19]
  Potency: 1.05 µM (active)
[15]
  Potency: 1.05 µM (active)
[7]
  Potency: 5.26 µM (active)
[8]
  Potency: 4.18 µM (active)
[17]
  Potency: 23.5 µM (active)
[9]
  Potency: 4.69 µM (active)
[10]
  Potency: 2.64 µM (active)
[11]
  Potency: 3.32 µM (active)

## CC=CC[C@@H](C)C(=O)[C@H]1C(=O)N[C@@H](C(C)C)C(=O)N(C)CC(=O)N(C)[C@@H](CC(C)C)C(=O)N[C@@H](C(C)C)C(=O)N(C)[C@@H](CC(C)C)C(=O)N[C@@H](C)C(=O)N[C@H](C)C(=O)N(C)[C@@H](CC(C)C)C(=O)N(C)[C@@H](CC(C)C)C(=O)N(C)[C@@H](C(C)C)C(=O)N1C
[1]
  Potency: 5.26 µM (active)
[4]
  Potency: inactive
[5]
  Potency: 16.6 µM (active)
[15]
  Potency: 16.6 µM (active)
[7]
  Potency: 23.5 µM (active)
[16]
  Potency: 14.8 µM (active)

## CN1C[C@H]2c3ccccc3Oc3ccc(Cl)cc3[C@@H]2C1
[2]
  Potency: inactive
[4]
  Potency: inactive
[5]
  Potency: inactive
[13]
  Potency: inactive
[14]
  Potency: inactive
[6]
  Potency: inactive
[7]
  Potency: 13.2 µM (active)
[17]
  Potency: inactive
[9]
  Potency: inactive
[10]
  Potency: inactive
[11]
  Potency: 4.18 µM (active)

## Cc1ccccc1C(C(=O)NC1CCCCC1)N(C(=O)Cn1ccnc1C)c1cccc(F)c1 (stereo unspecified)
[1]
  Potency: 10.5 µM (active)
[4]
  Potency: inactive
[14]
  Potency: 13.2 µM (active)
[19]
  Potency: 20.9 µM (active)
[7]
  Potency: 23.5 µM (active)
[8]
  Potency: inactive
[16]
  Potency: 0.469 µM (active)
[17]
  Potency: 5.26 µM (active)
[9]
  Potency: inactive
[10]
  Potency: inactive

## CON=C(C(=O)N[C@@H]1C(=O)N2C(C(=O)OCOC(=O)C(C)(C)C)=C(C=Cc3scnc3C)CS[C@H]12)c1csc(N)n1
[2]
  Potency: inactive
[3]
  Potency: 20.9 µM (active)
[13]
  Potency: 18.7 µM (active)
[14]
  Potency: inactive
[7]
  Potency: inactive
[8]
  Potency: inactive
[9]
  Potency: 26.4 µM (active)
[10]
  Potency: 18.7 µM (active)

## Nc1ncnc2ccccc12
[2]
  Potency: inactive
[3]
  Potency: 26.4 µM (active)
[4]
  Potency: inactive
[13]
  Potency: inactive
[14]
  Potency: inactive
[15]
  Potency: 14.8 µM (active)
[7]
  Potency: 26.4 µM (active)
[8]
  Potency: inactive
[17]
  Potency: inactive
[10]
  Potency: 7.43 µM (active)
[11]
  Potency: inactive

## O=c1cc(-c2ccc(O)cc2)oc2cc(O)cc(O)c12
[1]
  Potency: 18.7 µM (active)
[3]
  Potency: 6.62 µM (active)
[5]
  Potency: 8.33 µM (active)
[6]
  Potency: 18.7 µM (active)
[19]
  Potency: 13.2 µM (active)
[7]
  Potency: 10.5 µM (active)
[8]
  Potency: 18.7 µM (active)
[17]
  Potency: 20.9 µM (active)

## CC=CCC=CCCC(=O)[C@H]1O[C@@H]1C(N)=O
[2]
  Potency: 14.8 µM (active)
[5]
  Potency: 20.9 µM (active)
[13]
  Potency: 18.7 µM (active)
[18]
  Potency: 18.7 µM (active)
[7]
  Potency: 14.8 µM (active)
[16]
  Potency: 18.7 µM (active)
[9]
  Potency: 18.7 µM (active)
[10]
  Potency: 20.9 µM (active)
[11]
  Potency: 23.5 µM (active)

## N[C@H](CSC(c1ccccc1)(c1ccccc1)c1ccccc1)C(=O)O
[1]
  Potency: inactive
[5]
  Potency: 13.2 µM (active)
[19]
  Potency: 9.35 µM (active)
[15]
  Potency: 7.43 µM (active)
[7]
  Potency: 9.35 µM (active)
[8]
  Potency: 5.9 µM (active)
[16]
  Potency: 10.5 µM (active)
[17]
  Potency: inactive
[9]
  Potency: 6.62 µM (active)
[11]
  Potency: 10.5 µM (active)

## N[C@@]1(C(=O)O)CS(=O)(=O)[C@H]2[C@H](C(=O)O)[C@H]21
[2]
  Potency: inactive
[4]
  Potency: inactive
[5]
  Potency: 3.72 µM (active)
[19]
  Potency: inactive
[17]
  Potency: 4.18 µM (active)

## O=C(N[C@@H](c1ccccc1)[C@@H]1CCCCN1)c1cccc(C(F)(F)F)c1Cl
[1]
  Potency: 1.32 µM (active)
[5]
  Potency: 20.9 µM (active)
[7]
  Potency: 18.7 µM (active)
[10]
  Potency: 23.5 µM (active)

## c1cc(-c2sc(-c3ccncc3)c(-c3ccncc3)c2-c2ccncc2)ccn1
[2]
  Potency: inactive
[3]
  Potency: 8.33 µM (active)
[4]
  Potency: inactive
[5]
  Potency: 26.4 µM (active)
[14]
  Potency: inactive
[18]
  Potency: 3.32 µM (active)
[19]
  Potency: inactive
[15]
  Potency: 5.26 µM (active)
[10]
  Potency: 11.8 µM (active)
[11]
  Potency: 9.35 µM (active)
